The text below walks through data of PubChem BioAssay (NCATS).

Results filed as inconclusive are left out. A number with no mark means an inactive call. Activity calls are given as the source filed them. Calls follow the shape of the dose curve; as a rule, active = well fitted cell-killing curve with a large enough effect; inconclusive = small, poorly fitted or top-dose-only effect, or effect the other way; inactive = flat fitted curve, though single readings scatter. Where a SMILES comes first, the peptide text is derived from it. [ ]: non-standard residue; d: D form. Ala(indol-2-yl) = N[C@@H](Cc1cc2ccccc2[nH]1)C(=O)O; Aib = CC(C)(N)C(=O)O
% is scaled to controls: 0 for no effect and ±100 for the full control effect; potency is read from the fitted curve at half-maximal effect.

For the assay, the system named is Tov112D. The assay is described as follows: Primary qHTS to identify gynecologic anti-cancer compounds using libraries of approved drugs and bioactive compounds (AID 1345084). Also: nearly all actives have a fitted effect of over 55% in size. Conditions: Gynecologic cancer cell panel viability, ATPlite luminescence, 48 h; series mostly up to 57.5 µM; activity change, negative = cytotoxicity: at the top concentration. The essentials: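 48 h compound exposure at 37 C, 5% CO2; five-point qHTS. ATPlite luminescence readout of cell ATP.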
In general terms: qHTS replaces the single test concentration by a dilution series.
With `O=C(OC[C@H]1O[C@@H](Oc2ccc(O)cc2CO)[C@H](O)[C@@H](O)[C@@H]1O)c1ccccc1`, the “activity change, negative = cytotoxicity” value was 5.33% [at 25.3 µM].
On the same count and under the same terms, the figure for `CC(C)(NC(=O)[C@@H](N)Cc1ccc(O)cc1)C(=O)N[C@@H](Cc1cc2ccccc2[nH]1)C(=O)N[C@@H](Cc1ccccc1)C(=O)O` (H-Y[Aib][Ala(indol-2-yl)]F-OH) is -10.9% [at 11.6 µM]; for `C=C1[C@@H](C)[C@H]2[C@H](Cc3ccccc3)NC(=O)[C@]23[C@H](OC(C)=O)/C=C/[C@](C)(O)C(=O)[C@@H](C)C/C=C/[C@H]3[C@@H]1O` it is -39.9%.
Still for that read-out and setting: the figure for `COc1ccc2c3c([nH]c2c1)C(C=C(C)C)N1C(=O)C2CCCN2C(=O)C1C3` (configuration not stated) is -3.13% [at 38.5 µM].
Consider `C[C@@H]1C[C@@H](O)[C@]2(O)O[C@@H]3C[C@@]4(C=O)C(CC[C@@H]5C4CC[C@]4(C)[C@@](O)(C6=CC(=O)OC6)CC[C@]54O)C[C@H]3OC2O1` (some centres not stated), for which the Potency is 0.891 µM (active).
Same read-out and setting: the figure for `CC(=O)OC[C@]12C[C@H](OC(=O)CC(C)C)C(C)=C[C@H]1O[C@@H]1[C@H](O)[C@@H](OC(C)=O)[C@@]2(C)[C@@]12CO2` is 0.224 µM (active).
On the same count and under the same terms, the figure for `CC[C@H](C)[C@H](NC(=O)[C@H]1CCCCN1C)C(=O)N(COC(=O)CC(C)C)[C@H](C[C@@H](OC(C)=O)c1nc(C(=O)N[C@@H](Cc2ccc(O)cc2)C[C@H](C)C(=O)O)cs1)C(C)C` is 0.0041 µM (active); for `CN[C@@H]1C[C@H]2O[C@@](C)([C@@H]1OC)n1c3ccccc3c3c4c(c5c6ccccc6n2c5c31)C(=O)NC4` it is 0.891 µM (active).
On the same count and under the same terms, the figure for `CC(=O)OC[C@]12C[C@H](OC(=O)CC(C)C)C(C)=C[C@H]1O[C@@H]1[C@H](O)[C@@H](O)[C@@]2(C)[C@]12CO2` is 0.316 µM (active); for `CC(=O)OC[C@]12C[C@H](OC(=O)CC(C)C)C(C)=C[C@H]1O[C@@H]1[C@H](O)C[C@@]2(C)[C@]12CO2` it is 2.24 µM (active); for `COC1CC(O[C@H]2CC[C@]3(C)C4CC[C@]5(C)[C@@H](C6=CC(=O)OC6)[C@@H](OC(C)=O)C[C@]5(O)C4CC[C@@H]3C2)OC(C)C1O[C@@H]1O[C@H](CO)[C@@H](O)[C@H](O)[C@H]1O` (some centres not stated) it is 0.355 µM (active).
For `Cc1c(Cl)c(OCC(=O)N2CCN(C)CC2)nc2sc(C(=O)NC3CC3)c(N)c12`, the “activity change, negative = cytotoxicity” value was 8.83%.
On to `C[C@H]1O[C@@H](O[C@H]2CC[C@]3(C=O)C4CC[C@]5(C)[C@@H](C6=CC(=O)OC6)CC[C@]5(O)[C@@H]4CC[C@]3(O)C2)C[C@@H](O)[C@@H]1O` (some centres not stated), for which the Potency was 0.0251 µM (active).
Same read-out and setting: the figure for `COC1CC(O[C@H]2CC[C@]3(C=O)C4CC[C@]5(C)[C@@H](C6=CC(=O)OC6)CC[C@]5(O)[C@@H]4CC[C@@H]3C2)OC(C)C1O[C@@H]1O[C@H](CO)[C@@H](O[C@@H]2O[C@H](CO)[C@@H](O)[C@H](O)[C@H]2O)[C@H](O)[C@H]1O` (some centres not stated) is 0.112 µM (active); for `C[C@H]1O[C@@H](O[C@H]2CC[C@]3(CO)C4CC[C@]5(C)[C@@H](C6=CC(=O)OC6)CC[C@]5(O)[C@@H]4CC[C@H]3C2)[C@H](O)[C@H](O)[C@@H]1O[C@@H]1O[C@H](CO)[C@@H](O)[C@H](O)[C@H]1O` (some centres not stated) it is 1.12 µM (active).
Turning to `C[C@H]1O[C@@H](n2cnc3c(N)ncnc32)C[C@@H]1O`, the “activity change, negative = cytotoxicity” value was 11%.
Same read-out and setting: the figure for `OCc1nnc2n1-c1ccc(Cl)cc1C(c1ccccc1Cl)=NC2` is 10.7%; for `CC[C@H]1C2CC3[C@@H]4N(C)c5ccccc5[C@]45C[C@@H]([C@H]2[C@H]5O)N3[C@@H]1O` it is -0.0457% [at 38.5 µM].
In the case of `CO[C@@H]1C[C@H](O[C@H]2CC[C@@]3(C)C(CCC4C3CC[C@]3(C)[C@@H](C5=CC(=O)OC5)[C@@H](OC(C)=O)CC43O)C2)O[C@H](C)[C@@H]1O[C@H]1O[C@H](CO[C@@H]2O[C@H](CO)[C@@H](O)[C@H](O)[C@H]2O)[C@@H](O)[C@H](O)[C@H]1O` (some centres not stated), the Potency was 0.316 µM (active).
On the same count and under the same terms, the figure for `CC[C@@]1(O)C(=O)OCc2c1cc1n(c2=O)Cc2cc3c(OC)cccc3nc2-1` is 0.224 µM (active).
With `CC(=O)O[C@H]1CC[C@@]2(CI)C(=CC[C@@H]3[C@@H]2CC[C@]2(C)C(=O)CC[C@@H]32)C1`, the “activity change, negative = cytotoxicity” value is 3.24%.
As to `C=C1[C@@H](C)[C@H]2[C@H](Cc3ccccc3)NC(=O)[C@]23OC(=O)/C=C/C(=O)CCC[C@@H](C)C/C=C/[C@H]3[C@@H]1O`, the Potency was 15.8 µM (active).
Turning to `C[C@H](CCC(=O)O)C[C@H](C)C[C@H](C)C(=O)/C=C(\O)[C@H](C)C[C@H](C)C/C=C/[C@@H](C)[C@@H](O)[C@@H](C)[C@@H](O)C[C@@H]1CC[C@@](C)([C@H]2CC[C@@](C)([C@@H](C)O)O2)O1`, the “activity change, negative = cytotoxicity” value was -12.2% [at 25.3 µM].
Still for that read-out and setting: the figure for `CN(C)c1cc2c(cc1Sc1nc3c(N)nccc3n1CCNCC(C)(C)C)OCO2` is -42.1%.
Take `C[C@H]1C/C=C/[C@H]2[C@@H]3O[C@]3(C)[C@@H](C)[C@H]3[C@H](Cc4ccccc4)NC(=O)[C@]32OC(=O)O/C=C/[C@@](C)(O)C1=O`: the Potency is 3.16 µM (active).
Consider `CC(C)(C)[C@]1(O)C[C@@H]2OC(=O)C[C@@]23C(=O)O[C@@H]2OC(=O)[C@@H](O)[C@]213`, for which the “activity change, negative = cytotoxicity” value was 10.5% [at 38.5 µM].
Still for that read-out and setting: the figure for `N#CC(O[C@@H]1O[C@H](CO)[C@@H](O)[C@H](O)[C@H]1O)c1ccccc1` (some centres not stated) is 2.07%.
In the case of `COC1CC(O[C@H]2CC[C@]3(C)C4CC[C@]5(C)[C@@H](C6=CC(=O)OC6)[C@@H](OC(C)=O)C[C@]5(O)C4CC[C@@H]3C2)OC(C)C1O` (some centres not stated), the Potency was 0.251 µM (active).
Consider `CC(=O)O[C@H]1CN2CCC1CC2`, for which the “activity change, negative = cytotoxicity” value is 2.66%.
Consider `CC(=O)OC[C@]12C[C@H](O)C(C)=C[C@H]1O[C@@H]1[C@H](O)[C@@H](OC(C)=O)[C@@]2(C)[C@]12CO2`, for which the Potency is 0.1 µM (active).
On the same count and under the same terms, the figure for `CC[C@@H]1C[C@H]2CC[C@H](O2)[C@H](C)C(=O)O[C@@H](C)C[C@@H]2CC[C@@H](O2)[C@@H](C)C(=O)O[C@H](CC)C[C@H]2CC[C@H](O2)[C@H](C)C(=O)O[C@@H](C)C[C@@H]2CC[C@@H](O2)[C@@H](C)C(=O)O1` is 0.562 µM (active); for `N#Cc1cn([C@@H]2O[C@H](CO)[C@H](O)[C@@H]2O)c2ncnc(N)c12` it is 0.316 µM (active).
